Assay outcomes as filed in PubChem BioAssay.
HCMV antiviral: inhibitors of human cytomegalovirus | HFF cells, HCMV-luciferase reporter, 72 h; stronger effect = lower value | hit rate 4.5% among 410,000 | activity change, negative = inhibition, % at 57.5 µM; in the data active means activity change below about -60%; inconclusive means no clear call, values can overlap the other calls; inactive means above about -39%
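HFF cells seeded 16 h at 37C, treated with compounds, infected with luciferase-reporter HCMV at MOI 1 PFU/cell; luciferase read at 72 h post infection, normalized to buffer-only and Salinomycin controls.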
FMDV inh: foot and mouth disease virus antiviral activity; FMDV antiviral cell-based qHTS; hit rate 1.2% among 410,000; Potency, µM (top dose mostly 57.9 µM), usual class: inhibitors; AID 1159524; calls by dose curve; tested in HEK293T cells; further: read-out not given here; nearly all actives have a fitted effect of over 45% in size
AmpC inh no detg: AmpC beta-lactamase inhibition without detergent; P00811; AmpC nitrocefin hydrolysis, absorbance 480 nm, 0.0001% Triton; Potency, µM (titrated, usually from 57.1 µM), most hits filed as inhibitors; hit rate 0.52% among 330,000; AID 485341; further: nearly all actives have a fitted effect of over 20% in size
Target sequence (P00811 whole entry, looked up): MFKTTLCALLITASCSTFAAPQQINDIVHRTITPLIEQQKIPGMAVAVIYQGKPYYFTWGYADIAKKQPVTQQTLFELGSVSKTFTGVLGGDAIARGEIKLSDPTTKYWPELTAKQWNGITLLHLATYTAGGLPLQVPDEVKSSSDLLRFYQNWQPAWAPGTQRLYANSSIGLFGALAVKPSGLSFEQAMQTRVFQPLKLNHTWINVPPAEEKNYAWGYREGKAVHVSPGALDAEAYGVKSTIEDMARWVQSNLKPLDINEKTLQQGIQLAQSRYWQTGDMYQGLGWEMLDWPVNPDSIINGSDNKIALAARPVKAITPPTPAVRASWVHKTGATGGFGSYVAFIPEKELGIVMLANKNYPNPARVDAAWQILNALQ
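20 mM phosphate pH 7.0 + 0.01% (detergent screen) or 0.0001% Triton X-100; 5.3 nM AmpC reagent; cpd preinc 15 min RT; nitrocefin (800 uM stock) to start; A480 q20 s × 4 min; Activity was normalised to no-enzyme and no-compound control wells.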
AmpC inh detg: inhibitors of E. coli AmpC beta-lactamase with detergent; P00811; AmpC hydrolysis of nitrocefin, absorbance 480 nm, 0.01% Triton; Potency, µM (doses to about 114 µM), hits mostly inhibitors; hit rate 0.041% among 370,000; AID 485294; further: nearly all actives have a fitted effect of over 25% in size
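AmpC (5.3 nM in the dispensed reagent) in 20 mM phosphate pH 7.0 with 0.01% (detergent screen) or 0.0001% Triton X-100 was preincubated with compounds for 15 min at room temperature. Nitrocefin was then added from an 800 uM solution, and hydrolysis was followed at 480 nm.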
HCV inh: inhibitors of hepatitis C virus infection | Huh7.5.1 HCVcc-Cre infection, luciferase reporter, 44 h | AID 651820 | hit rate 3.4% among 340,000 | Potency, µM (top dose mostly 41.8 µM), actives largely listed as inhibitors
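1,000 cells/well; 4 h culture; + compound; + HCVcc-Cre (~0.5 moi); 44 h; luciferase substrate, RT 15 min; read 15 sec.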
Each line names hits and unclear results; the compound was inactive in the other large screens; ! = not confirmed by another sample. Compounds with a hit are over-represented: about 7.3% of the library has one in this group of screens. Unless noted, the call rests on the fitted dose curve; in most records, active means well fitted curve in the direction sought with a large enough effect; inconclusive means small, poorly fitted or top-dose-only effect, or another doubt; inactive means no such curve, though single readings can be large; an effect the other way counts as inactive or inconclusive.

CCOC(=O)c1c(NC(=O)COc2ccc(OC)cc2)sc(C(=O)N(CC)CC)c1C	FMDV inh inconclusive (no result: AmpC inh no detg, HCV inh)
COc1cc(-c2nc3ccc(N4CCN(C)CC4)cc3[nH]2)cc(OC)c1OC	HCV inh 7.9µM
CCOc1cc(C)c(S(=O)(=O)Nc2ccc(F)cc2)cc1C	HCMV antiviral -62.1, AmpC inh detg inconclusive, HCV inh inconclusive
CCCCC(=O)OC1=C(C(=O)c2ccccc2)N(CCC)S(=O)(=O)c2ccccc21	HCMV antiviral -86.1 (no result: AmpC inh no detg, HCV inh)
CCc1ccn2cc(-c3ccc4c(c3)OCO4)nc2c1	HCMV antiviral -77.8, FMDV inh 8.91µM, HCV inh inconclusive
Cc1ccc(S(=O)(=O)N(CC(O)Cn2c3ccccc3c3ccccc32)c2cccc(C(N)=O)c2)cc1 (stereo unspecified)	HCMV antiviral -80, FMDV inh inconclusive (no result: AmpC inh no detg, HCV inh)
Cc1ccc(NC(=O)c2cc3c(s2)CCC3)cc1S(=O)(=O)N1CCOCC1	HCMV antiviral -65, FMDV inh inconclusive, HCV inh 7.9µM
COc1cccc(C(=O)N/N=C/c2ccc(Oc3ccc([N+](=O)[O-])cn3)c(OC)c2)c1	HCV inh 10µM
CCOC(=O)c1sc2nc(C)nc(SCC(=O)N(CC)C3CCS(=O)(=O)C3)c2c1C (stereo unspecified)	HCMV antiviral -73, FMDV inh inconclusive
CCCn1c2ccccc2c2cnn(CC(=O)NCCc3ccc(OCC)cc3)c(=O)c21	none (no result: AmpC inh no detg, HCV inh)
CC(C)(C)NC(=O)N1CCCN(c2ccc(C(F)(F)F)cn2)CC1	FMDV inh inconclusive, HCV inh inconclusive
CN1CCN(c2ccc(-c3nc(-c4ccccc4)no3)cc2[N+](=O)[O-])CC1	HCMV antiviral -99 (no result: AmpC inh no detg, HCV inh)
O=C(CN1CCN(c2ccccc2)CC1)Nc1ccc(OCc2ccccc2)cc1	HCV inh 11.2µM (no result: HCMV antiviral)
NC(=O)C1(N2CCCCC2)CCN(C(=O)CSc2nc(C(F)(F)F)cc(=O)[nH]2)CC1	HCMV antiviral -65, AmpC inh detg inconclusive
CCCCCn1c(=O)[nH]c2cc(C(=O)N3CCN(c4ccc(OC)cc4)CC3)ccc2c1=O	none (no result: AmpC inh no detg, HCV inh)
O=C(Nc1ccccc1N1CCCCC1)c1ccc(F)c(S(=O)(=O)N2CCOCC2)c1	AmpC inh detg inconclusive, HCV inh 10µM
CN(C)C(=O)CCC(=O)NCC1Cc2cccc(-c3ccccc3C(F)(F)F)c2O1 (stereo unspecified)	none (no result: HCMV antiviral, AmpC inh no detg, AmpC inh detg, HCV inh)
O=C(NCCCn1ccnc1)Nc1ccc(Cl)cc1	none
CC(NCc1cccc(OCc2ccccc2)c1)C(O)c1ccccc1 (stereo unspecified)	HCMV antiviral inconclusive, FMDV inh inconclusive, HCV inh inconclusive
O=C(CN1C(=O)c2ccccc2S1(=O)=O)c1ccc2c(c1)OCCO2	HCMV antiviral -98, FMDV inh 3.5µM
Cc1c(NC(=O)c2ccc(CN3CCc4ccccc4C3)cc2)c(=O)n(-c2ccccc2)n1C	HCMV antiviral inconclusive, FMDV inh inconclusive, HCV inh inconclusive
Cc1cccc2cc(COC(=O)c3ccccc3)c(=O)[nH]c12	none
COc1cccc(NC(=S)N(CCCN2CCOCC2)Cc2cn(C)c3ccccc23)c1	HCMV antiviral -78, HCV inh inconclusive
CCCC(c1nnnn1CS(=O)(=O)c1ccc(C)cc1)N1CCN(c2ccccc2)CC1 (stereo unspecified)	HCV inh inconclusive
COc1ccc(C2CC(c3ccccc3)=NN2C(=S)Nc2ccccc2)cc1 (stereo unspecified)	none
CSc1cccc(Nc2nc3c(S(=O)(=O)c4ccccc4)nnn3c3ccc(Cl)cc23)c1	none (no result: AmpC inh no detg, HCV inh)
CC(C)c1cc(Br)ccc1OCCN1C(=O)NC(C)(C)C1=O	HCMV antiviral -61
CSc1cccc(Nc2cc(C(=O)NCCc3ccc(Cl)cc3)c3ccccc3n2)c1	HCMV antiviral -102.1 (no result: AmpC inh no detg, HCV inh)
CC(C)c1ccc(NC(=O)Nc2nc(C(N)COCc3ccccc3)cs2)cc1 (stereo unspecified)	HCMV antiviral -95 (no result: AmpC inh no detg, AmpC inh detg, HCV inh)
CC(C)c1ccc(NC(=O)c2cc(S(=O)(=O)NCCC3=CCCCC3)ccc2F)cc1	HCMV antiviral inconclusive (no result: AmpC inh no detg, HCV inh)
c1ccc(CCn2nnnc2C(c2cccnc2)N2CCN(c3nc4ccccc4s3)CC2)cc1 (stereo unspecified)	HCMV antiviral inconclusive, HCV inh 25µM (no result: FMDV inh)
CCC(C)NC(=O)CSc1nc2c(sc(=S)n2Cc2ccco2)c(=O)n1-c1ccccc1 (stereo unspecified)	HCMV antiviral inconclusive, FMDV inh inconclusive, HCV inh inconclusive
Cc1nc(SCc2nc3ccc(Br)cc3[nH]2)c2oc3ccccc3c2n1	none (no result: AmpC inh detg, HCV inh)
Cc1ccccc1C(=O)NNC(=O)CCCCC(=O)NNC(=O)c1ccccc1C	none (no result: AmpC inh no detg, AmpC inh detg)
Cc1cc(/C=N/NC(=O)C(=O)N2CCCC2)c(C)n1-c1cccc(Br)c1	HCV inh inconclusive
CN1C(=O)C(n2ccc3ccccc32)c2cc(OC(F)(F)F)ccc21 (stereo unspecified)	none (no result: FMDV inh, AmpC inh no detg, AmpC inh detg, HCV inh)
COc1ccc(Cn2c(O)c(C=Nc3ccccc3)c3ccccc3c2=O)cc1	HCMV antiviral -63.3
O=C(COC(=O)c1ccc(S(=O)(=O)N2CCCC2)cc1)NCc1ccco1	HCV inh inconclusive
CCOC(=O)c1c(NC(=O)c2cccs2)sc(C(=O)N(C)C)c1C	HCV inh 13µM
COc1ccc(/C=N/NC(=O)c2ccoc2C)cc1COc1c(C)cccc1C	HCMV antiviral -96.8, FMDV inh 10µM, HCV inh inconclusive
CNS(=O)(=O)c1cccc(C(=O)OCC(=O)N(CCC#N)c2ccccc2)c1	AmpC inh detg inconclusive
Oc1c(CN2CCCCC2)cc(Br)c2cccnc12	HCMV antiviral -102.1, FMDV inh inconclusive, HCV inh inconclusive
Cc1cccc(OCC(=O)NNC(=O)C2CCN(c3ncnc4sc(C)c(C)c34)CC2)c1	FMDV inh 28.2µM
Cc1cc(C)c2nc(N3C(=O)C(O)=C(C(=O)c4ccco4)C3c3cccc(O)c3)sc2c1 (stereo unspecified)	HCV inh inconclusive
CC(=O)c1c(C(C)=O)c(C)n(-c2ccc(O)cc2)c1C	none (no result: AmpC inh no detg)
O=C1c2cccc3cc([N+](=O)[O-])cc(c23)C(=O)N1CC1CCCO1 (stereo unspecified)	HCMV antiviral -63, HCV inh inconclusive
c1ccc2[nH]c(-c3cscn3)nc2c1	HCMV antiviral -90
C[C@@H](NS(=O)(=O)c1c(F)cccc1F)c1ccccc1	none (no result: FMDV inh, AmpC inh no detg, AmpC inh detg, HCV inh)
Cc1cccc(-n2c(C)cc(/C=N/NC(=O)c3ccc(CN4CCOCC4)cc3)c2C)c1	FMDV inh inconclusive, HCV inh 10µM
O=C(O)CCC(=O)N1CCc2cc(S(=O)(=O)NCc3ccc(Cl)cc3)ccc21	none
COc1ccc2oc(C(=O)N3CCN(S(=O)(=O)c4cccc([N+](=O)[O-])c4)CC3)c(C)c2c1	HCMV antiviral -67
CCCn1c(C(C)Nc2nc(-c3cc(Cl)c(N)c(Cl)c3)cs2)nc2cc(Cl)c(N3CCCCC3)cc21 (stereo unspecified)	none
